In the library only some 6.9% were active in any assay of this set; here they are far more common.
Giardia kill: kills Giardia lamblia. Giardia lamblia trophozoite viability. activity change, % at 7.66 µM, hits read low. 340,000 compounds, 0.15% hits. AID 540267; in the data active = activity change below about -80%; inconclusive = between about -30% and that limit;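 also: parasites exposed to compound for two days anaerobically before the ATP read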
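Compounds were tested on trophozoites seeded at 100 cells/well and held 48 hrs at 37 deg C anaerobically. An ATP-based luminescent kit measured the remaining live cells.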
KB-V1 cytotox: kills drug-selected multidrug resistant KB-V1 cells | KB-V1 MDR cells viability, CellTiter-Glo, 72 h | Potency, µM (series often up to 46.1 µM), hits mostly cytotoxic | 400,000 compounds, 3.4% hits | AID 1347076; also: nearly all actives have a fitted effect of over 60% in size
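Cells of the MDR subline KB-V1 are plated, dosed with compound at multiple concentrations, and incubated 72 h at 37 degrees C; CellTiter-Glo is then added and luminescence read after 10 min.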
KB-3-1 cytotox: KB-3-1 parental cell cytotoxicity. KB-3-1 viability, CellTiter-Glo ATP luminescence, 72 h. Potency, µM (titrated, usually from 46.1 µM), usual class: cytotoxic. 400,000 compounds, 1.4% hits. AID 1347075; also: nearly all actives have a fitted effect of over 60% in size
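Using CellTiter-Glo luminescence, growth of non-resistant KB-3-1 adenocarcinoma cells is assessed 72 h after pin-tool compound addition at 37 °C. Normalized responses across the concentration series yield fitted curves.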
SW480 rerep: DNA re-replication induction in SW480 cells; SW480 DNA re-replication, Hoechst DNA content imaging, 48 h; Potency, µM (highest dose often 46.1 µM), hits mostly activators; 340,000 compounds, 1.8% hits; also: nearly all actives have a fitted effect of over 55% in size
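Image-based read-out: total Hoechst fluorescence of nuclei (405 nm excitation, 500-530 nm emission), with hits raising the fraction of high-intensity nuclei. SW480 colon cells incubated 48 hr with compounds at 37 C.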
MCF10A rerep: DNA re-replication induction in MCF 10a cells. 350,000 compounds, 2.9% hits. MCF 10A DNA re-replication, Hoechst nuclear intensity, 48 h. Potency, µM (series often up to 46.1 µM), hits mostly activators; also: nearly all actives have a fitted effect of over 50% in size
S-ASM inh: blocks human secretory acid sphingomyelinase; Potency, µM (titrated, usually from 57.5 µM), hits mostly inhibitors; AID 504937; P17405; 340,000 compounds, 0.006% hits; placental ASM, HMU-PC fluorogenic substrate, 60 min
Target sequence (P17405 47-631 limits assumed): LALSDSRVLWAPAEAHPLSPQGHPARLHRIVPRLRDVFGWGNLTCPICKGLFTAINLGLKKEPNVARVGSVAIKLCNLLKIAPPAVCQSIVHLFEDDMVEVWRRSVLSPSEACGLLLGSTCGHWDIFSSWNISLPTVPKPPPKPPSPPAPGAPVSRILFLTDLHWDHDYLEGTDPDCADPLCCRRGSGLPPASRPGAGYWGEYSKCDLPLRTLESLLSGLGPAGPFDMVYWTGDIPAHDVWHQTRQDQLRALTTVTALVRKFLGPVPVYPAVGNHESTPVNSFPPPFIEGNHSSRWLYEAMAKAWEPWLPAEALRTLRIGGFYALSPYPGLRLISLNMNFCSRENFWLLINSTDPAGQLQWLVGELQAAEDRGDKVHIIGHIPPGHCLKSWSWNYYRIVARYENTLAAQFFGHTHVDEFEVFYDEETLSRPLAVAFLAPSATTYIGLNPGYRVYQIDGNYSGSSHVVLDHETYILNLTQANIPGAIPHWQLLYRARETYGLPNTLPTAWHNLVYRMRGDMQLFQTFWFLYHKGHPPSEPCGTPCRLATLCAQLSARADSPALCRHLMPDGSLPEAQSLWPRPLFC
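Human placenta-derived ASM enzyme was preincubated with compound for 10 minutes at room temperature, then given fluorogenic substrate HMU-PC0 (9 uM final) for 60 minutes at 37 °C; a pH 10 stop preceded fluorescence reading at Ex 386/Em 447 nm.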
Large screens that a line does not name were inactive. Unless noted, calls follow the shape of the dose curve; as a rule, active = well fitted curve in the direction sought with a large enough effect; inconclusive = small, poorly fitted or top-dose-only effect, or another doubt; inactive = no such curve, though single readings can be large; an effect the other way counts as inactive or inconclusive.

CSC1=C(C#N)C(C)C2=C(CC(C)(C)CC2=O)N1 (centres undefined)	KB-V1 cytotox 23µM, KB-3-1 cytotox inconclusive
CC1CCCCN1CCCNC(=O)c1ccc2c(=O)n(CCc3ccccc3)c(=O)[nH]c2c1 (centres undefined)	KB-V1 cytotox inconclusive, SW480 rerep inconclusive
CCOc1cccc(C(=O)Nc2ccc3oc(Cc4ccc(Cl)cc4)nc3c2)c1	KB-V1 cytotox inconclusive, KB-3-1 cytotox inconclusive, SW480 rerep inconclusive, MCF10A rerep inconclusive
Brc1ccccc1/C=N/Nc1ccc2ccccc2n1	MCF10A rerep 16.4µM
Cc1ccccc1NC(=S)NC(NC(=O)COc1ccccc1)C(Cl)(Cl)Cl (centres undefined)	KB-V1 cytotox inconclusive, KB-3-1 cytotox inconclusive
O=C1C=C(Nc2ccccc2)c2ccccc2C1=O	KB-V1 cytotox inconclusive, KB-3-1 cytotox 5.8µM, SW480 rerep 2.59µM, MCF10A rerep 5.8µM
Cc1cc(C)cc(Cn2ncc(Cl)c(Cl)c2=O)c1	KB-V1 cytotox 23µM, KB-3-1 cytotox inconclusive, SW480 rerep 3.7µM, MCF10A rerep 3.7µM
CC(C)(C)OC(=O)N1CC=C2C(C#N)=C(N)C(C#N)(C#N)C(c3cccs3)C2C1 (centres undefined)	KB-V1 cytotox 9.2µM, MCF10A rerep inconclusive
CCN(C(=O)c1c(C)oc2ncn(CC(C)C)c(=O)c12)c1cccc(Cl)c1	none (no result: Giardia kill, SW480 rerep, MCF10A rerep, S-ASM inh)
Cc1ccc(C(=O)N2CCN(c3ccccn3)CC2)cc1Cl	none
Cc1cc(NC(=O)CCS(=O)(=O)c2nc(-c3ccccc3)cc(C(F)(F)F)n2)no1	KB-3-1 cytotox inconclusive, SW480 rerep inconclusive, MCF10A rerep 5.2µM
O=C(N/N=C/c1cccc(O)c1)c1ccc(COc2ccccc2Br)cc1	MCF10A rerep 23µM, S-ASM inh inconclusive
COCCn1c(C2CCCCC2)nc2sc3ccccc3c(=O)c2c1=O	KB-V1 cytotox 4.11µM
CC(C)N1CC(C(=O)Nc2ccccc2)CC1=O (centres undefined)	KB-V1 cytotox inconclusive
Clc1ccccc1C1Nc2cccc3cccc(c23)N1	none
COc1ccc(OCCCC(=O)Nc2ccc(OC)c(S(=O)(=O)N3CCOCC3)c2)cc1	none
CCOc1ccccc1N1CC(c2nc3ccccc3n2CCOc2ccc(OC)cc2)CC1=O (centres undefined)	KB-V1 cytotox 5.8µM (no result: Giardia kill, SW480 rerep, MCF10A rerep, S-ASM inh)
O=C(Nc1ccccc1)Nc1sccc1-c1nc2ccccc2s1	MCF10A rerep inconclusive
S=c1[nH]c2ccccc2n1CCc1ccccc1	none (no result: Giardia kill, SW480 rerep, MCF10A rerep, S-ASM inh)
CCc1nc2sc3ccccc3c(=O)c2c(=O)n1CCOC	none
c1ccc2c(c1)NC1(CCCCCC1)n1c-2nc2ccccc21	none
O=C(N[C@H]1C/C=C\C[C@@H](CC(=O)N(CCO)Cc2ccccc2)C(=O)NC[C@H](c2ccccc2)OC1=O)OCC1c2ccccc2-c2ccccc21	Giardia kill inconclusive, KB-3-1 cytotox inconclusive, MCF10A rerep 6.51µM
N=C1S/C(=C\c2cccc3ccccc23)C(=O)N1c1ccc(F)cc1	KB-V1 cytotox 7.3µM, KB-3-1 cytotox 7.3µM, SW480 rerep 18µM, MCF10A rerep inconclusive
COC(=O)c1ccc(-c2sc3nc(N4CCOCC4)c4c(c3c2N)CC(C)(C)OC4)o1	SW480 rerep 0.71µM, MCF10A rerep inconclusive

Screens (PubChem)
